Here are results for 15 compounds from PubChem BioAssay (NCI).

Holding throughout (test): NCI-60 one-dose screen, 48 h (100 = growth as untreated, 0 = no growth, -100 = all killed)
Common to all, as to settings: 10 µM unless noted

Experiment [1] relates to T-47D breast.
Experiment [2] has as its system BT-549 breast.
In experiment [3] the test system is MDA-MB-435 melanoma.
Experiment [4] concerns SW-620 colon.
For experiment [5], the system named is MCF7 breast.
The subject of experiment [6] is HCT-116 colon.
Experiment [7] has as its system HCC-2998 colon.
Experiment [8] concerns KM12 colon.

The structures appear in SMILES notation. This is part of a sample that, as a whole, favours compounds with a hit. Of some 83,000 tested, about 20% had one in any assay.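 Percent growth is the endpoint: 0 to 100 indicates growth inhibition (40 means 60% inhibition), 0 means no net growth, and negative values indicate cell death.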 A number with no mark means an inactive call. The source made the active and inactive calls. The calls were made as follows: active = growth percent below 10; inactive = the rest.

Consider `COc1ccc(-c2cc(NC(=O)Nc3ccc4ncsc4c3)no2)cc1`, for which the growth in experiment [1] was 86.6%; in experiment [2], 106%; in experiment [3], 105%; in experiment [4], 105%; in experiment [5], 84.6%; in experiment [6] it was 102%. The growth in experiment [7] is 103%; in experiment [8] it was 100%.
As to `O=C1/C(=C/C(Cl)=C/c2ccccc2)SC(=S)N1CCc1ccc(O)cc1`, the growth was -34.4% (active) in experiment [1]; 11.6% in experiment [2]; -30.7% (active) in experiment [3]; 4.79% (active) in experiment [4]; 26.4% in experiment [5]; -62.3% (active) in experiment [6]. Also, the growth was -68.1% (active) in experiment [7] and -31.6% (active) in experiment [8].
For the compound `COC(=O)[C@]12CCC(C)(C)C[C@H]1[C@H]1C(=O)C[C@@H]3[C@@]4(C)c5c([nH]c6ccccc6c5=O)C(C)(C)[C@@H]4CC[C@@]3(C)[C@]1(C)CC2`, the growth in experiment [1] is 52.6%; in experiment [2], 76.4%; in experiment [3], 57.5%; in experiment [4], 71.2%; in experiment [5] it was 44.5%; in experiment [6], 33.8%. For the same compound, the growth is 72.3% in experiment [7] and 72.9% in experiment [8].
`Nc1ccc(-c2cc3c(Nc4ccc(Oc5cccc(C(F)(F)F)c5)c(Cl)c4)ncnc3s2)cc1`: the growth in experiment [1] was 43.8%; in experiment [2] it was 73%; in experiment [3] it was 70.3%; in experiment [4] it was 101%; in experiment [5], 34.7%; in experiment [6] it was 67.9%. For the same compound, the growth in experiment [7] was 69%; in experiment [8], 44.5%.
For `COc1ccc(-n2nc(C)c3c(Nc4ccc(NC(=O)Nc5cccc(C(F)(F)F)c5)cc4)ncnc32)cc1`, the growth in experiment [1] is -13.9% (active); in experiment [2], 25.2%; in experiment [3], 6.96% (active); in experiment [4], 12.4%; in experiment [5] it was 2.15% (active); in experiment [6] it was 1.52% (active). Also, the growth in experiment [7] was 14.1%; in experiment [8] it was 2.78% (active).
In the case of `Cc1[nH]c(-c2ccc3cc[nH]c3c2)c2c1C(=O)CCCC2`, the growth was 32.1% in experiment [1]; 68.3% in experiment [2]; 25.2% in experiment [3]; 73.9% in experiment [4]; 19.5% in experiment [5]; 38.9% in experiment [6]. In addition, the growth in experiment [7] is 57.7%; in experiment [8] it was 47.8%.
In the case of `CCOc1nc(-c2ccccc2)cc2c(O)c(C(=O)O)[nH]c(=O)c12`, the growth was 97.9% in experiment [1]; 108% in experiment [2]; 109% in experiment [3]; 114% in experiment [4]; 103% in experiment [5]; 105% in experiment [6]. The growth in experiment [8] is 93.4%.
In the case of `C=CC(=O)Nc1cccc(Nc2nc(SC)nc(-c3cccc([N+](=O)[O-])c3)c2C#N)c1`, the growth was 42.7% in experiment [1]; 58.4% in experiment [2]; 53% in experiment [3]; 31.6% in experiment [4]; 28.5% in experiment [5]; 19.8% in experiment [6]. The growth in experiment [7] is 48.2%; in experiment [8], 90.5%.
For `O=C1c2cccc3cccc(c23)C(=O)N1CCCCCN1CCN(CCCCCOc2ccc(-c3nc4ccc(N5CCOCC5)cc4[nH]3)cc2)CC1`, the growth is 0.907% (active) in experiment [1]; 29.9% in experiment [2]; 36.4% in experiment [3]; 17.1% in experiment [4]; -25.7% (active) in experiment [5]; 73% in experiment [6]. Also, the growth in experiment [8] is 20.6%.
Take `COc1ccc2[nH]cc(-c3noc(C(=O)c4cn(C)c5ccc(F)cc45)n3)c2c1`: the growth in experiment [1] is 83.8%; in experiment [2], 88.9%; in experiment [3] it was 102%; in experiment [4], 95.1%; in experiment [5] it was 58.8%; in experiment [6] it was 101%. The growth was 101% in experiment [7] and 92.6% in experiment [8].
For the compound `CCCCn1c(-c2ccc(C(=O)O/N=C(\N)c3ccc4ccccc4c3)cc2)nc(-c2ccccc2)c1-c1ccccc1`, the growth in experiment [1] was 46.2%; in experiment [2], 87.9%; in experiment [3] it was 85.1%; in experiment [4], 80.1%; in experiment [5] it was 61.2%; in experiment [6], 60.8%. In addition, the figures for the growth in experiment [7] and in experiment [8] were 95.8% and 76.7%, respectively.
On to `CC(=O)OC[C@H]1O[C@H](OC(C)=O)[C@H](NC(=O)/C=C/CCl)[C@@H](OC(C)=O)[C@@H]1OC(C)=O`, for which the growth in experiment [1] is 69.1%; in experiment [2], 85.9%; in experiment [3], 80.4%; in experiment [4] it was 26%; in experiment [5], 79.3%; in experiment [6], 60.4%. The growth in experiment [8] was 80.5%.
As for `CCOC(=O)C(C)(C#N)C1C=CCCC1` (stereo not given), the growth was 84.5% in experiment [1]; 111% in experiment [2]; 100% in experiment [3]; 91.2% in experiment [4]; 92.7% in experiment [5]; 93.2% in experiment [6]. For the same compound, the values for the growth in experiment [7] and in experiment [8] were 43.5% and 90.5%, respectively.
Turning to `COc1ccc2nc(NC(=O)CSc3nnc4n3S(=O)(=O)c3ccccc3N4c3ccccc3)sc2c1`, the growth in experiment [1] was 93.7%; in experiment [2], 83.7%; in experiment [3] it was 97.8%; in experiment [4], 107%; in experiment [5], 82.3%; in experiment [6], 87.9%. Further, the growth in experiment [8] was 97.4%.
Take `CCOc1ccc(-n2nc(C(=O)Nc3cc(OC)c(OC)c(OC)c3)nc2-c2cc(OC)c(OC)c(OC)c2)cc1`: the growth in experiment [1] was 51.4%; in experiment [2], 91.4%; in experiment [3], 79.6%; in experiment [4] it was 95.5%; in experiment [5], 83.2%; in experiment [6], 75.8%. Also, the growth in experiment [8] is 81.8%.
